In article PMC13494018:

B1: design_486_d4f32670-1303-4d79-8413-1b14cb3eff50_66_dldesign_0_cycle1_af2pred (protein)
chain: AEAEAAAEAAAAAARAAAAAGDFATAVAITTTFAAANPALAWRVANAALAAFSQAARDPATAAAANAAMAAVVDTLRALSS
B2: design_486_d4f32670-1303-4d79-8413-1b14cb3eff50_194_dldesign_0_cycle1_af2pred (protein)
chain: GVEEAYDVAKALAEQAIKANAADPEAKKKAEEALKKAEEAYKNAPKIDPAEAAYKIMKEAAKAAKQYLAAVAK
B3: design_486_d4f32670-1303-4d79-8413-1b14cb3eff50_798_dldesign_0_cycle1_af2pred (protein)
chain: GVQALAAATLEAMELAKKIGANEAVRNLGAALAVAGTRHPELAPEFTKRVEELLKLAKEAAKGDKEEAAKLVAEEARKLRDAALAA
B4: design_391_ca6baf5d-2451-47ba-bffc-fc886679966a_2108_dldesign_0_cycle1_af2pred (protein)
chain: TAAAALAAAKAALATAKAAGLPARYLEMAEAALAVATSAAASGDPAHQKAALAFSSAVLAAIEAEAAKRA
B5: design_486_d4f32670-1303-4d79-8413-1b14cb3eff50_135_dldesign_0_cycle1_af2pred (protein)
chain: EREEEVERRREEVVRAAELVAAIARAVGDEETARLAEEAKRLAEEGGEEGVERARELVREAMVRIAKRLAEKS
B6: design_486_d4f32670-1303-4d79-8413-1b14cb3eff50_897_dldesign_0_cycle1_af2pred (protein)
chain: NPQGEAAVRYAEIAARARRLAEEARAAGREELAAEFQRIAEAARAALRRAVAANVAGEDRSEELVAEAERLERELEELERRFR
B7: design_486_d4f32670-1303-4d79-8413-1b14cb3eff50_394_dldesign_0_cycle1_af2pred (protein)
chain: AEANVALGKRMLEAGKKLAEETKELAKKAKKGEDKEGAKEAAKVALAFAETLELVAEGVPEIAEELKKAAKELKEAAEKALKAAKAA
B8: design_486_d4f32670-1303-4d79-8413-1b14cb3eff50_34_dldesign_0_cycle1_af2pred (protein)
chain: AAEKAIKVLEEAKKEAAKDPGDGKAAIEAIEKAIEAVKANPNNAGIGQAMVILAEAAAKASPKTRAVLSKAIAELSQVAI
B9: design_486_d4f32670-1303-4d79-8413-1b14cb3eff50_788_dldesign_0_cycle1_af2pred (protein)
chain: MREEAERVRRRAEEVEELAAKASPAVAAQVRARARAARTFAEAALRSPDPELAAQAVAAAEANVEAAEQLLAADA
B10: design_391_ca6baf5d-2451-47ba-bffc-fc886679966a_1764_dldesign_0_cycle1_af2pred (protein)
chain: DPLEEALKEFEEALKLARELAEAVAALNPEEGERAREAIKEAEKRAKEALKLSPEEAAKAIREIRNELMRRVMREGARALAAA
B11: design_486_d4f32670-1303-4d79-8413-1b14cb3eff50_30_dldesign_0_cycle1_af2pred (protein)
chain: AAAARAKAGVYTGEGFEKVREGERLRREGDPRAVEEYEEAAKLFEKAAEYYAQVNPGAAAGVAAMAKQVRERAEEYREEL
B12: design_486_d4f32670-1303-4d79-8413-1b14cb3eff50_565_dldesign_0_cycle1_af2pred (protein)
chain: MTEEELIQRTADANVRQVRRVAVEEGLEAGRRQLELNVKSLESVGATEIAAEMERRAEAALAEAAAELARRAAE
B13: design_391_ca6baf5d-2451-47ba-bffc-fc886679966a_1932_dldesign_0_cycle1_af2pred (protein)
chain: AQANAELTLRTLEAAGRAALALARASDAETAARILDAFRKTSAVLIESGAAAGPEAAKKVKELADKYLAELEAIVAAKAAEAA
B14: design_391_ca6baf5d-2451-47ba-bffc-fc886679966a_1789_dldesign_0_cycle1_af2pred (protein)
chain: DALAQAIAQIKEMGDIALALAQDALANPAIAAGAIRAAQSLVKHMLALGKAAGPEAAAVAEKEAAKVNAAIAQAKAA
B15: design_391_ca6baf5d-2451-47ba-bffc-fc886679966a_1909_dldesign_0_cycle1_af2pred (protein)
chain: VGLAKAAELAVESAKQAVEQAEALAKAGKDPKQALALTDQAKLAADTAKAIAKQVEKEDPEKGKKLKEEAEKVKKKAEEVEKKIK
B16: design_391_ca6baf5d-2451-47ba-bffc-fc886679966a_2255_dldesign_0_cycle1_af2pred (protein)
chain: DPLLAAARAVAAAALAAVRDGAARGAEAAEQALTFALNLLAAQARRAERELAGDPALRARVLAILDAARAEVRALGEALIAAAR
B17: design_391_ca6baf5d-2451-47ba-bffc-fc886679966a_2349_dldesign_0_cycle1_af2pred (protein)
chain: NQAKLAEVFARAQEVIKRREEVRKRAEELSEEKREKVLKLLEESTKYLQEAFRAIAKGDAENAKKYVDKAEKLVEEAEKA
B18: design_486_d4f32670-1303-4d79-8413-1b14cb3eff50_845_dldesign_0_cycle1_af2pred (protein)
chain: SAAEQQLQQAKGYITLANAIARDPNPTPEQLQLAKEAAQQAIKLAEQVEKAVGEKGKEVKKQAEEALAKVQALL
B19: design_486_d4f32670-1303-4d79-8413-1b14cb3eff50_402_dldesign_0_cycle1_af2pred (protein)
chain: ADEEKVKQAKKLAEEALRLAKEDPEKAKKKLEEAAKLAAASPAALEILLSVAGELYRINPEVGKAARQAFATAATAIV

What follows are binders tested against CD276, Q5ZPR3.
CD276, Q5ZPR3, sequence (Q5ZPR3 whole entry): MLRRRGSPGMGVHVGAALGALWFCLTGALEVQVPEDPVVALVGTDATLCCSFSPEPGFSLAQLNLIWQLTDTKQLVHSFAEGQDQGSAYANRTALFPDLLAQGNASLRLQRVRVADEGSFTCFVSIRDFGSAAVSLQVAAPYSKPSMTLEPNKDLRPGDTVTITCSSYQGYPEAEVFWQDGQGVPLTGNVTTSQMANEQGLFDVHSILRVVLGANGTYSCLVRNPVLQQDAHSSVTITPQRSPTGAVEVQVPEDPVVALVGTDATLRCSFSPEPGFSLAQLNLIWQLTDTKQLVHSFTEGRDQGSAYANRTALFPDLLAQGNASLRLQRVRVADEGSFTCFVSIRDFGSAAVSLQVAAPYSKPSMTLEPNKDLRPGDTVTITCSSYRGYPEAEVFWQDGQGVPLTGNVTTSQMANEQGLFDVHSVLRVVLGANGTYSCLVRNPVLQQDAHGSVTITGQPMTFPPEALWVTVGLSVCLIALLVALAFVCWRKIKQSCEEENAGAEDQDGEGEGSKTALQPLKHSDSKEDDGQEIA

Binding in a display sort, inactive:
B1 not found
B2 not found
B3 not found
B4 not found
B5 not found
B6 not found
B7 not found
B8 not found
B9 not found
B10 not found
B11 not found
B12 not found
B13 not found
B14 not found
B15 not found
B16 not found
B17 not found
B18 not found
B19 not found
